The source of these data is PubChem BioAssay (NCI).

SMILES strings stand for the structures. About 83,000 compounds went through this panel and 20% of them were active in at least one assay; those are over-represented in the sample as a whole.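 Plates (96-well) were seeded with cells, treated with compound at one concentration, and incubated for 48 hours before percent growth was determined.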 Activity calls are given as the source filed them. How the source made its calls: active means growth percent below 10; inactive means the rest.

The test deals with OVCAR-4 ovarian. Briefly: NCI-60 one-dose screen, 48 h (100 = growth as untreated, 0 = no growth, -100 = all killed). The note with it: 10 µM unless noted.
In the case of `CCOP(=O)(Nc1ccc2c(c1)/C(=N/NC(N)=S)c1ccccc1-2)OCC`, the growth is 96.9% (inactive).

Regarding `O=C(N/N=C\c1ccc(N(CCCl)CCCl)cc1Cl)c1cccnc1`, the growth was 53.7% (inactive).

As for `COC(=O)CCc1c[nH]c2ccc(N(CCCl)CCCl)cc12`, the growth is 79.7% (inactive).

With `COc1cc(C=Nc2cccc(C(=O)O)c2)ccc1N(CCCl)CCCl`, the growth is 114% (inactive).

Turning to `C/C(CC(C)(C)N1CC1)=N\NC(=O)Nc1cccc2ccccc12`, the growth was 55.8% (inactive).

As for `CCCCNC(c1ccc(Cl)cc1)C(O)c1ccc(Cl)cc1` (stereo not drawn), the growth is 65.9% (inactive).

`O=C(O)CNC(=O)C(Cl)(Cl)Cl`: the growth was 99.5% (inactive).

For the compound `CC1(C)[C@H](O)[C@H](F)C[C@@]2(C)Oc3ccc(C(=O)Nc4ccc5c(c4)NC(=O)C54CCN(CCCCC#N)CC4)cc3C[C@H]12`, the growth is 64.9% (inactive).

On to `COC(=O)[C@@H](C)C[C@H](Cc1ccccc1)NC(=O)c1csc([C@@H](C[C@H](C(C)C)N(C)C(=O)[C@@H](NC(=O)[C@H]2CCCCN2C)C(C)C)OC(C)=O)n1`, for which the growth is 44.6% (inactive).

Take `N#CCCNc1ccccc1`: the growth is 105% (inactive).

With `CCCCCC1(CCBr)C(=O)NC(=O)NC1=O`, the growth is 111% (inactive).

Take `CC[C@H](C)[C@H](NC(=O)[C@H]1CCCCN1C)C(=O)N(C)[C@H](CCc1nc(C(=O)N[C@@H](Cc2ccccc2)C[C@H](C)C(=O)OC)cs1)C(C)C`: the growth was 43.6% (inactive).

For the compound `COC(=O)[C@@H](C)C[C@H](Cc1ccccc1)NC(=O)c1csc([C@@H](C[C@H](C(C)C)N(C)C(=O)[C@@H](NC(=O)[C@H]2CCCCN2C)C(C(F)(F)F)C(F)(F)F)OC(C)=O)n1`, the growth was 43.7% (inactive).

For `NC(CCl)CCl`, the growth was 102% (inactive).

On to `[Cl][Hg][n]1c(-c2ccco2)nc2ccccc21`, for which the growth was 100% (inactive).

In the case of `Cc1cc(N(CCCl)CCCl)ccc1C=Nc1ccccc1-c1ccccc1`, the growth is 99.5% (inactive).

As for `CCC1CN1CCCCN1CC1CC` (stereo not drawn), the growth was 102% (inactive).

Take `COC(=O)[C@@H](C)C[C@H](Cc1ccccc1)NC(=O)c1csc([C@@H](C[C@H](C(C)C)N(C)C(=O)[C@@H](NC(=O)C23CC(NC(C)=O)(C2)C3)C2CC2)OC(C)=O)n1`: the growth was 77.7% (inactive).

As for `O=[N+]([O-])CC(O)C(Cl)(Cl)Cl` (stereo not drawn), the growth was 94.2% (inactive).

As to `O=[N+]([O-])c1ccc(OP(=O)(CCl)N(CCCl)CCCl)cc1` (stereo not drawn), the growth is 104% (inactive).

Take `CCOc1ccc(/C=C/[N+](=O)[O-])cc1`: the growth was 87.9% (inactive).

Consider `CN(C)CCCOc1ccc2c(c1)c(C(=O)C(=O)NCCO)cn2Cc1ccccc1`, for which the growth is 105% (inactive).

`O=C(CC1(O)C(=O)Nc2ccc(Cl)cc21)c1ccc(C(=O)NCC2CCC3(CC2)OOC2(CCCCC2)OO3)cc1` (stereo not drawn): the growth is 14.4% (inactive).
